This note sets out measurements from PubChem BioAssay (NCI).

Test systems include NCI-H23 lung; NCI-H226 lung; NCI-H322M lung; HOP-62 NSCLC; NCI-H460 lung; NCI-H522 lung; A549/ATCC NSCLC; 786-0 renal; COLO 205 colon; DU-145 prostate; K-562 leukemia; MALME-3M melanoma; MDA-MB-231 breast; RXF 393 renal; SF-268 CNS; SF-295 CNS; SF-539 CNS; UACC-257 melanoma; M14 melanoma.
Common to all, as to experiment: NCI-60 one-dose screen, 48 h (100 = growth as untreated, 0 = no growth, -100 = all killed)
What all share (details): 10 µM unless noted

Compounds without any hit were thinned out: in the full panel of roughly 83,000, 20% have a hit.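 A percent growth of 40 corresponds to 60% growth inhibition; 0 means no net growth; -100 means all cells died. Active threshold: below 10.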 Unmarked numbers belong to inactive results. Activity calls are given as the source filed them.

Regarding `Cc1cc(C)c(N2C(=O)CC(Nc3ccc(Cl)cc3Cl)C2=O)c(C)c1` (configuration not stated), the growth in the test with NCI-H23 lung is 104%; with NCI-H226 lung, 107%; in the test on NCI-H322M lung, 99.8%; in the test on HOP-62 NSCLC, 104%; in the test with NCI-H460 lung, 105%; in the test on NCI-H522 lung it was 93.6%. In addition, the growth was 104% with A549/ATCC NSCLC; 102% in the test on 786-0 renal; 124% with COLO 205 colon; 110% in the test on DU-145 prostate; 102% in the test on K-562 leukemia; 96.7% in the test on MALME-3M melanoma. For the same compound, the growth with MDA-MB-231 breast is 102%; in the test with RXF 393 renal, 121%; in the test on SF-268 CNS it was 106%; in the test with SF-295 CNS, 105%; in the test with SF-539 CNS, 96.8%; in the test with UACC-257 melanoma, 103%. Moreover, the growth in the test with M14 melanoma is 103%.
For the compound `O=C(CSc1nc2ccccc2c(=O)n1-c1ccccc1)Nc1cccc(C(=O)/C=C/c2ccccc2Cl)c1`, the growth in the test with NCI-H23 lung was 96.8%; with NCI-H226 lung, 97.1%; in the test on NCI-H322M lung it was 106%; in the test on HOP-62 NSCLC, 118%; in the test with NCI-H460 lung it was 101%; in the test with NCI-H522 lung, 97.4%. Also, the growth in the test on A549/ATCC NSCLC is 97.6%; in the test on 786-0 renal it was 105%; in the test with COLO 205 colon it was 119%; in the test on DU-145 prostate, 105%; with K-562 leukemia, 94.8%; with MALME-3M melanoma, 113%. For the same compound, the growth in the test on MDA-MB-231 breast was 99.7%; in the test with RXF 393 renal it was 96.7%; in the test with SF-268 CNS, 101%; in the test with SF-295 CNS, 102%; in the test on SF-539 CNS it was 102%; with UACC-257 melanoma it was 112%. The growth in the test with M14 melanoma is 103%.
Consider `O=C(Nc1nonc1-c1ccccc1)c1ccc(C(F)(F)F)cc1`, for which the growth was 72.6% in the test on NCI-H23 lung; 89.4% in the test on NCI-H226 lung; 86.9% with NCI-H322M lung; 81.5% with HOP-62 NSCLC; 47.6% in the test with NCI-H460 lung; 82.7% with NCI-H522 lung. Further, the growth in the test with A549/ATCC NSCLC was 87.3%; in the test on 786-0 renal, 90.4%; with COLO 205 colon, 119%; in the test with DU-145 prostate it was 92.5%; in the test with K-562 leukemia, 70%; with MALME-3M melanoma, 68.5%. The growth is 85.1% in the test with MDA-MB-231 breast; 90.3% with RXF 393 renal; 81.6% in the test with SF-268 CNS; 59.7% in the test on SF-295 CNS; 95.9% with SF-539 CNS; 77.8% with UACC-257 melanoma. Further, the growth in the test with M14 melanoma was 71.1%.
Turning to `COc1ccc(OC)c(-c2nc(SCC(=O)c3ccc(Br)cc3)nc(Nc3ccc(S(N)(=O)=O)cc3)c2C#N)c1`, the growth in the test on NCI-H23 lung is 58.4%; in the test with NCI-H226 lung it was 50%; in the test on NCI-H322M lung it was 81.7%; in the test on HOP-62 NSCLC, 48.4%; in the test on NCI-H460 lung it was 20.8%; in the test on NCI-H522 lung, 48%. In addition, the growth in the test with A549/ATCC NSCLC is 67.4%; in the test on 786-0 renal, 41.4%; with COLO 205 colon, 68.4%; with DU-145 prostate, 55.2%; in the test on K-562 leukemia, 22.5%; with MALME-3M melanoma, 50.2%. In addition, the growth was 63% in the test with MDA-MB-231 breast; 17.3% in the test on RXF 393 renal; 56.7% in the test on SF-268 CNS; 33.1% with SF-295 CNS; 28.4% in the test on SF-539 CNS; 56.9% in the test on UACC-257 melanoma. Also, the growth in the test with M14 melanoma was 42.5%.
Turning to `Nc1nc(-c2cccc([N+](=O)[O-])c2)c(N=Nc2ccccc2)s1`, the growth was 70.2% in the test on NCI-H23 lung; 73.1% with NCI-H226 lung; 76.2% in the test with NCI-H322M lung; 80.6% with HOP-62 NSCLC; 56.6% with NCI-H460 lung; 48.6% in the test on NCI-H522 lung. In addition, the growth in the test on A549/ATCC NSCLC was 60%; with 786-0 renal it was 59.7%; with COLO 205 colon, 63.1%; in the test on DU-145 prostate, 69.5%; in the test on K-562 leukemia, 32.8%; with MALME-3M melanoma, 103%. The growth with MDA-MB-231 breast was 62%; in the test on RXF 393 renal it was -16.3% (active); in the test with SF-268 CNS, 66.4%; in the test with SF-295 CNS, 63%; in the test with SF-539 CNS, 71.6%; with UACC-257 melanoma, 93.4%. Further, the growth with M14 melanoma was 57.7%.
On to `CCNC(=O)N1CCc2cc(OC)c(OCCc3ccc(OC)cc3)cc2C1c1ccc(OC)cc1C` (configuration not stated), for which the growth in the test with NCI-H23 lung is 29%; in the test on NCI-H226 lung, 33.5%; in the test on NCI-H322M lung, 40.1%; in the test with HOP-62 NSCLC, 20.3%; in the test on NCI-H460 lung, 1.22% (active); with NCI-H522 lung, -8.18% (active). The growth in the test on A549/ATCC NSCLC is 13.8%; with 786-0 renal it was 9.54% (active); in the test with COLO 205 colon, 27.6%; in the test on DU-145 prostate it was 16.2%; in the test on K-562 leukemia, 16.5%; with MALME-3M melanoma it was 45.9%. The growth is 19.7% with MDA-MB-231 breast; -12.7% (active) with RXF 393 renal; 34% with SF-268 CNS; 10.6% in the test on SF-295 CNS; 6.35% (active) in the test with SF-539 CNS; 50.5% in the test with UACC-257 melanoma. Also, in the test on M14 melanoma, the growth is 20%.
On to `CCCn1cnc2c(c1=N)C(c1ccc(Cl)cc1)c1sc3c(CC)cccc3c1O2` (configuration not stated), for which the growth in the test with NCI-H23 lung was 19.2%; in the test with NCI-H226 lung, 57.7%; with NCI-H322M lung, 45.8%; in the test with HOP-62 NSCLC, 31.1%; with NCI-H460 lung, 7.5% (active); in the test with NCI-H522 lung it was -25.7% (active). Moreover, the growth in the test on A549/ATCC NSCLC was 30.4%; in the test with 786-0 renal, 30%; with COLO 205 colon it was -14.3% (active); in the test on DU-145 prostate, 13.7%; in the test on K-562 leukemia, 11.3%; in the test on MALME-3M melanoma, 55.6%. Moreover, the growth in the test on MDA-MB-231 breast was 30.8%; with RXF 393 renal, -22.5% (active); with SF-268 CNS it was 45.4%; in the test on SF-295 CNS, -12.8% (active); with SF-539 CNS, -19.7% (active); in the test with UACC-257 melanoma, 83.9%. Further, the growth in the test with M14 melanoma was 2.63% (active).
Regarding `O=c1c2ccccc2nc(COc2ccccc2)n1NS(=O)(=O)c1ccc(Cl)cc1`, the growth with NCI-H23 lung was 82.8%; with NCI-H226 lung, 83%; with NCI-H322M lung, 82.9%; in the test with HOP-62 NSCLC, 75%; in the test with NCI-H460 lung it was 96.1%; with NCI-H522 lung it was 69.4%. Also, the growth in the test with A549/ATCC NSCLC was 86%; in the test with 786-0 renal, 107%; with COLO 205 colon, 95%; with DU-145 prostate it was 100%; in the test on K-562 leukemia it was 47.3%; with MALME-3M melanoma, 82.1%. In addition, the growth is 67.4% in the test on MDA-MB-231 breast; 97% with RXF 393 renal; 88.6% in the test with SF-268 CNS; 97.2% in the test with SF-295 CNS; 86.9% in the test on SF-539 CNS; 91.2% in the test on UACC-257 melanoma. The growth in the test on M14 melanoma was 74.2%.
